Of roughly 7,900 targets only a part is listed; those with a hit were picked by preference. About 0.6% of all pairs of compound and target were hits. Unmarked numbers belong to inactive results.
Columns and labels:
Assay in all cases: log2 fold change, soluble protein after heating vs DMSO (PISA); higher = thermal stabilisation; K562 cells, 10 uM, 30 min; active = over 0.2 and 3.5 SD of the protein, either way, in both replicates (recomputed)
bafetinib = compound: Cc1ccc(NC(=O)c2ccc(CN3CC[C@H](N(C)C)C3)c(C(F)(F)F)c2)cc1Nc1nccc(-c2cncnc2)n1 [bafetinib]
Outline: (§1)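 Quantification of soluble protein used TMTpro 16plex LC-MS/MS, with channel sums equalised. Samples were the supernatant after 21,000xg for 90 min of pooled aliquots from K562 cells (2×10^6 cells/mL) treated with 10 μM compound for 30 min, heated for 3 min over 48°C-58°C, and extracted in PBS with 0.5% NP-40 at 4°C. Values, from duplicates, describe thermal stability against control samples on a log2 fold-change scale.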

[1] = compound: Cc1cccc(CC(=O)N2CCc3c2ccc(-c2cn(C)c4ncnc(N)c24)c3F)n1
Outline: as §1

nilotinib = compound: Cc1cn(-c2cc(NC(=O)c3ccc(C)c(Nc4nccc(-c5cccnc5)n4)c3)cc(C(F)(F)F)c2)cn1 [nilotinib]
Outline: as §1

[2] = compound: Cc1nc(Nc2n[nH]c3c2CN(C(=O)N[C@H](CN(C)C)c2ccccc2)C3(C)C)c2sccc2n1
Outline: as §1

dasatinib = compound: Cc1nc(Nc2ncc(C(=O)Nc3c(C)cccc3Cl)s2)cc(N2CCN(CCO)CC2)n1 [dasatinib]
Outline: as §1

[3] = compound: Cc1ncc(-c2ccnc(Nc3ccc(S(C)(=O)=O)cc3)n2)n1C(C)C
Outline: as §1

[4] = compound: Cn1cc(-c2ccc3c(c2)CCN3C(=O)Cc2cccc(C(F)(F)F)c2)c2c(N)ncnc21
Outline: as §1

[5] = compound: Cn1cc(-c2ccc3nnc(C(F)(F)c4ccc5ncccc5c4)n3n2)cn1
Outline: as §1

tipifarnib = compound: Cn1cncc1[C@@](N)(c1ccc(Cl)cc1)c1ccc2c(c1)c(-c1cccc(Cl)c1)cc(=O)n2C [tipifarnib]
Outline: as §1

mubritinib = compound: FC(F)(F)c1ccc(/C=C/c2nc(COc3ccc(CCCCn4ccnn4)cc3)co2)cc1 [mubritinib]
Outline: as §1

[6] = compound: NC(=O)Nc1cc(-c2cccc(F)c2)sc1C(=O)N[C@H]1CCCNC1
Outline: as §1

[7] = compound: NC(=O)c1cnc(N[C@@H]2CCCC[C@@H]2N)nc1Nc1cccc(-n2nccn2)c1
Outline: as §1

[8] = compound: NC1(c2ccc(-c3nc4ccn5c(=O)[nH]nc5c4cc3-c3ccccc3)cc2)CCC1
Outline: as §1

[9] = compound: NCC(=O)Nc1ccc(-n2nc(C(F)(F)F)cc2-c2ccc3c(ccc4ccccc43)c2)cc1
Outline: as §1

entinostat = compound: Nc1ccccc1NC(=O)c1ccc(CNC(=O)OCc2cccnc2)cc1 [entinostat]
Outline: as §1

vorinostat = compound: O=C(CCCCCCC(=O)Nc1ccccc1)NO [vorinostat]
Outline: as §1

citarinostat = compound: O=C(CCCCCCNC(=O)c1cnc(N(c2ccccc2)c2ccccc2Cl)nc1)NO [citarinostat]
Outline: as §1

silmitasertib = compound: O=C(O)c1ccc2c(c1)nc(Nc1cccc(Cl)c1)c1ccncc12 [silmitasertib]
Outline: as §1

[10] = compound: O=C1NC(=O)C(c2cnc3ccccn23)=C1c1cn2c3c(cc(F)cc13)CN(C(=O)N1CCCCC1)CC2
Outline: as §1

[11] = compound: c1cc(OCCN2CCCCC2)cc(-c2n[nH]c3ccc(-c4nnc[nH]4)cc23)c1
Outline: as §1

Chain of UniProt O00170 (O00170 whole entry, looked up): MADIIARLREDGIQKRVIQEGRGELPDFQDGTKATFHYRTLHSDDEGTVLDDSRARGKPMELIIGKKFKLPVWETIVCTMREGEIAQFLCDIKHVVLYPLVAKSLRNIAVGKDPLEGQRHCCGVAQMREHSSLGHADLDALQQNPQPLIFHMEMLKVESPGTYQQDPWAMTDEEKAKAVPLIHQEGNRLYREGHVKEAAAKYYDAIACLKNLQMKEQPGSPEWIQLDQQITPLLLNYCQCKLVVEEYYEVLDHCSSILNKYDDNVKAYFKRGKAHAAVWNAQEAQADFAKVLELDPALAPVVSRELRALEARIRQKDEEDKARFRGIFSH
Chain of UniProt P17707 (P17707 whole entry, looked up): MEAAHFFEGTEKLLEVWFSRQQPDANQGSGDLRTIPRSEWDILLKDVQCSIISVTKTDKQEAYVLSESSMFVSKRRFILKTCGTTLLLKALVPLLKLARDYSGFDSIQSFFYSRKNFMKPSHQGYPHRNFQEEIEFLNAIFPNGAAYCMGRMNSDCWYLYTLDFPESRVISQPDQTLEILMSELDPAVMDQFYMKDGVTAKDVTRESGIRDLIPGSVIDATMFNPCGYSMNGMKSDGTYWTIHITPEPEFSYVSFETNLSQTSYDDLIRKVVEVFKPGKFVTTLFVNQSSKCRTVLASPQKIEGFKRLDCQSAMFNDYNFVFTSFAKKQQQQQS
Chain of UniProt P78363 (P78363 whole entry, looked up): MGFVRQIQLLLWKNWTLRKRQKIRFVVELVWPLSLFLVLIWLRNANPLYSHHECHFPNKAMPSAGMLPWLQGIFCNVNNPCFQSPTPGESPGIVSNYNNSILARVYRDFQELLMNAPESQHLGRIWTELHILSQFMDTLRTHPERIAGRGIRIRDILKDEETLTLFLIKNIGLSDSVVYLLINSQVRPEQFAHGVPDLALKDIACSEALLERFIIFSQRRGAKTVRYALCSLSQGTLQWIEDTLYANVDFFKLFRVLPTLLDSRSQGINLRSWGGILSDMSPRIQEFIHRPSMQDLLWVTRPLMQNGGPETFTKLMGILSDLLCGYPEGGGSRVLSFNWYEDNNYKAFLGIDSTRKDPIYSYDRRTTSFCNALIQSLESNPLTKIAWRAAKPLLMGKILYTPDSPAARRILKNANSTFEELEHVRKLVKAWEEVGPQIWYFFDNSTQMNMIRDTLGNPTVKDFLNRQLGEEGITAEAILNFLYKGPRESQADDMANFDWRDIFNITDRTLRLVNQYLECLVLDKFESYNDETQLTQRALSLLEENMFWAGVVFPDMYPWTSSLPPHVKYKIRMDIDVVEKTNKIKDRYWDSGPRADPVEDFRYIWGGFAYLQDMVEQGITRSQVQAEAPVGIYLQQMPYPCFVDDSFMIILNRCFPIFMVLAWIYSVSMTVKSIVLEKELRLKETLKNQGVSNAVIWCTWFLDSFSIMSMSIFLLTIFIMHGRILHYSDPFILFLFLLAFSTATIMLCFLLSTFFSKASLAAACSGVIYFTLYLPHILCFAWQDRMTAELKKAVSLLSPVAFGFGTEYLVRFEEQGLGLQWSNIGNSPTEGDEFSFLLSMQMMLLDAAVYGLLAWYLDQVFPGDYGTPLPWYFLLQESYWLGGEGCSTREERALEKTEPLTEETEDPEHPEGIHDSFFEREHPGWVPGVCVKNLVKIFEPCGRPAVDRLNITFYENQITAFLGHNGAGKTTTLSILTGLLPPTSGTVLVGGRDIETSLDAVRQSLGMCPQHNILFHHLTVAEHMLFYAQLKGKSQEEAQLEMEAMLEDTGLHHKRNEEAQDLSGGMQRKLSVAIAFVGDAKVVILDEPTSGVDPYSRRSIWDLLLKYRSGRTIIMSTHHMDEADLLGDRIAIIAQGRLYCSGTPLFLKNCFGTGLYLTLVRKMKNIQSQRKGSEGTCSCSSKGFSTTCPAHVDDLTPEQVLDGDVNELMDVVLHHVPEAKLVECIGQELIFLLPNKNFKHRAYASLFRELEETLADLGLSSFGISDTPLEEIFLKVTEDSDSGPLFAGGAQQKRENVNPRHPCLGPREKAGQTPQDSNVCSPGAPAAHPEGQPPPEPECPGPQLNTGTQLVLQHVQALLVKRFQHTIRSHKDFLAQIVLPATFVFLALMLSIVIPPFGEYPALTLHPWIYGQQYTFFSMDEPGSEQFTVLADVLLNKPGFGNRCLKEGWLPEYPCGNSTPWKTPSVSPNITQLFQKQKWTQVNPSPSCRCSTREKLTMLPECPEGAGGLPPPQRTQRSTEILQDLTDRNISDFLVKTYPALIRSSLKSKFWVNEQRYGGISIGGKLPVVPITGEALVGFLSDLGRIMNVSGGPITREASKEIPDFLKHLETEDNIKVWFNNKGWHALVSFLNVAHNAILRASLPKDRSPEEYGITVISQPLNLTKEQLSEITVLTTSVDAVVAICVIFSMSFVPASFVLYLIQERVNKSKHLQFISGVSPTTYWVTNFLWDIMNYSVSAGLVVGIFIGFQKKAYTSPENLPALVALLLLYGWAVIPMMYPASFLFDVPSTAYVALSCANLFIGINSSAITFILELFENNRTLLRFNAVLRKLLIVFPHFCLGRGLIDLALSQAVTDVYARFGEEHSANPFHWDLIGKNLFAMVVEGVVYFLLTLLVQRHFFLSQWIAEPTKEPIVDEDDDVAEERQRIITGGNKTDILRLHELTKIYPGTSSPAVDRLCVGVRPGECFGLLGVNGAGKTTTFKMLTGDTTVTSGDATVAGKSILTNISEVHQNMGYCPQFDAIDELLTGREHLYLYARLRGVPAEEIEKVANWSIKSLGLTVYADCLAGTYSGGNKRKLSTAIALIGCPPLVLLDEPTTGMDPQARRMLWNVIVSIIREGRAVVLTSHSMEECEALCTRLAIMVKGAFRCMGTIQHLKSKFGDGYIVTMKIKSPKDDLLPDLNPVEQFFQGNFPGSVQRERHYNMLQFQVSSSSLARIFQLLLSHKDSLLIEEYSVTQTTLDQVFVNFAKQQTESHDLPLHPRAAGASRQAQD
Chain of UniProt Q9ULX6 (Q9ULX6 whole entry, looked up): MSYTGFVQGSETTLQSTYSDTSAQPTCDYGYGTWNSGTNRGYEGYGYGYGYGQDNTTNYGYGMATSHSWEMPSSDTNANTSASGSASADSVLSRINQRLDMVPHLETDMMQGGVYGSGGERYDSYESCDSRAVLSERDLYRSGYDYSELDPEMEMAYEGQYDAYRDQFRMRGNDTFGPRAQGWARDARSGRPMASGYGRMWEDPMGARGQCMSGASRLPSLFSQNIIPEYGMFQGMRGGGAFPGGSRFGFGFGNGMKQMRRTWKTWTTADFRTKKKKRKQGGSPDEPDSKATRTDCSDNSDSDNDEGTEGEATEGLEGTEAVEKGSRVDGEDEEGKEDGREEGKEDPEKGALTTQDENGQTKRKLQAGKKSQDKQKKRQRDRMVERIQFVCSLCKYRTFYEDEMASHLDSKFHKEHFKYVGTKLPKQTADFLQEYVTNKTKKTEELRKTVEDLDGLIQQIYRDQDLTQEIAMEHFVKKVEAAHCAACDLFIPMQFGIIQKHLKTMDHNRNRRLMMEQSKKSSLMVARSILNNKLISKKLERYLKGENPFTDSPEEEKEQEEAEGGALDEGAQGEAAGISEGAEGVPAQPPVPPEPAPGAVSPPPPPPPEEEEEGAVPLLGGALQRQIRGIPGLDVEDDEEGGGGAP
Chain of UniProt Q9NWX5 (Q9NWX5 whole entry, looked up): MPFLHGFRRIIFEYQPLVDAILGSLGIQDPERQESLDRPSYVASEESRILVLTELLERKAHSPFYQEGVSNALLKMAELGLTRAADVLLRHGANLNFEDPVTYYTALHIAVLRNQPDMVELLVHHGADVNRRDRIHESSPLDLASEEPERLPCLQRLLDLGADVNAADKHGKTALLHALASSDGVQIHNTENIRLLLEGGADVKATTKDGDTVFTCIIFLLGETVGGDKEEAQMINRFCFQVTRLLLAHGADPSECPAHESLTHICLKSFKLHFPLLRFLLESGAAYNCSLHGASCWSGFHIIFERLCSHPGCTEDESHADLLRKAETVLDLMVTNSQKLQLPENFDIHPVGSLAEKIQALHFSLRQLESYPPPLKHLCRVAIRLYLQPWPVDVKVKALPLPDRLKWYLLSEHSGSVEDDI
Chain of UniProt Q562R1 (Q562R1 whole entry, looked up): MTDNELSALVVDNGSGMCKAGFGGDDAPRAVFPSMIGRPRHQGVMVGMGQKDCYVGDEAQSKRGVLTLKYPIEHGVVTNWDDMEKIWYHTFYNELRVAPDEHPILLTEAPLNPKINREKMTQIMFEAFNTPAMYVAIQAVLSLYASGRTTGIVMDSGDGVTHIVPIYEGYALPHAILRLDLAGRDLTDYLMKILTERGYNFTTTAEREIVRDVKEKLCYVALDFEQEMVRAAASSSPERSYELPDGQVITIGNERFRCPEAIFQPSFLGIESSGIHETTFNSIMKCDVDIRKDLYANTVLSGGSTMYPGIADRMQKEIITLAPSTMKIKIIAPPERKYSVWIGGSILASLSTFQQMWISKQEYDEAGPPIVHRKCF
Chain of UniProt P54252 (P54252 whole entry, looked up): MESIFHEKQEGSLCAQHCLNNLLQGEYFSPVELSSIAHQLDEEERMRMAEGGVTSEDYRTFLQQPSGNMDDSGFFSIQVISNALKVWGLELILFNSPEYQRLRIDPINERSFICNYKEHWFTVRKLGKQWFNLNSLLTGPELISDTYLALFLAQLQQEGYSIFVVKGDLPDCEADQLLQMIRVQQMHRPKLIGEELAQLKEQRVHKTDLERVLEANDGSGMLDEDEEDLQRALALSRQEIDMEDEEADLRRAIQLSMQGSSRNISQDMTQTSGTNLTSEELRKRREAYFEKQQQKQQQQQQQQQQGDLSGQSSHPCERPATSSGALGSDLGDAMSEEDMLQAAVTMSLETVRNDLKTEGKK
Chain of UniProt P24666 (P24666 whole entry, looked up): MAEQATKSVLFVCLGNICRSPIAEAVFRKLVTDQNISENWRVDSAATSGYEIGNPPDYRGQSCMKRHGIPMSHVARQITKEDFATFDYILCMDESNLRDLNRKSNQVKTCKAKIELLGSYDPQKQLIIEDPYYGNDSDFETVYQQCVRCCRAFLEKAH

Target | log2 fold change (bafetinib) | log2 fold change [1] | log2 fold change (nilotinib) | log2 fold change [2] | log2 fold change (dasatinib) | log2 fold change [3] | log2 fold change [4] | log2 fold change [5] | log2 fold change (tipifarnib) | log2 fold change (mubritinib) | log2 fold change [6] | log2 fold change [7] | log2 fold change [8] | log2 fold change [9] | log2 fold change (entinostat) | log2 fold change (vorinostat) | log2 fold change (citarinostat) | log2 fold change (silmitasertib) | log2 fold change [10] | log2 fold change [11]
ATL2 (UniProt Q8NHH9) | 0.026 | 0.034 | 0.081 | -0.008 | -0.129 | 0.031 | 0.083 | 0.18 | -0.014 | 0.104 | -0.021 | -0.03 | -0.165 | -0.094 | -0.025 | 0.017 | -0.023 | -0.004 | -0.025 | -0.058
ATRN (UniProt O75882) | -0.006 | 0.004 | 0.027 | -0.055 | -0.047 | 0 | 0.097 | – | 0.048 | -0.027 | -0.007 | -0.023 | -0.073 | -0.031 | -0.016 | -0.006 | -0.004 | 0.006 | -0.538 (active) | -0.092
AIP (UniProt O00170) | 0.017 | 0.02 | -0.062 | -0.009 | -0.144 | 0.056 | 0.031 | 0.012 | -0.058 | 0.015 | -0.004 | 0.011 | -0.128 | 0.018 | 0.084 | 0.076 | 0.105 | 0.038 | 0.031 | 0.036
AGO1 (UniProt Q9UL18) | -0.036 | -0.085 | 0.185 | 0.34 | -0.019 | -0.164 | -0.073 | -0.133 | 0.057 | -0.066 | 0.108 | 0.011 | 0.049 | 0.073 | -0.012 | -0.05 | 0.439 (active) | 0.12 | -0.067 | -0.413
ABCA4 (UniProt P78363) | -0.025 | -0.149 | 0.106 | 0.095 | – | 0.045 | 0.016 | -0.071 | – | 0.154 | 0.007 | -0.092 | 0.061 | – | 0.002 | 0.124 | 0.013 | -0.082 | -0.041 | 0.157
BSCL2 isoform 4 (UniProt Q96G97) | -0.225 | -0.041 | 0.101 | 0.026 | -0.14 | 0.116 | 0.002 | – | 0.109 | 0.133 | – | -0.197 | -0.013 | 0.007 | – | 0.074 | – | 0.172 | 0.033 | –
ATXN3 isoform 1 (UniProt P54252) | 0.03 | 0.021 | -0.038 | -0.11 | – | -0.021 | 0.001 | 0.033 | 0.026 | 0.018 | – | -0.256 | -0.137 | -0.019 | – | -0.003 | -0.01 | 0.093 | – | -0.015
ASB6 (UniProt Q9NWX5) | -0.039 | 0.014 | -0.066 | -0.279 | – | -0.07 | – | -0.034 | -0.02 | 0.037 | 0.076 | 0.161 | -0.216 | -0.032 | -0.12 | -0.075 | 0.106 | -0.006 | 0.059 | 0.07
ATP6V1H (UniProt Q9UI12) | -0.057 | 0.037 | -0.015 | -0.016 | -0.029 | 0.049 | 0.025 | -0.013 | -0.01 | 0.098 | 0 | -0.141 | -0.201 | -0.094 | 0.046 | 0.032 | 0.031 | 0.005 | 0.025 | -0.062
AKAP8L (UniProt Q9ULX6) | -0.078 | -0.039 | 0.044 | -0.02 | -0.161 | -0.052 | -0.036 | -0.14 | 0.039 | 0.003 | -0.006 | 0.153 | -0.063 | -0.098 | 0.01 | 0.088 | 0.124 | -0.012 | -0.236 | -0.067
ADAM15 (UniProt Q13444) | 0.067 | 0.003 | -0.11 | -0.043 | -0.009 | 0.079 | -0.355 (active) | 0.018 | -0.053 | – | -0.023 | 0.034 | – | -0.024 | 0.085 | 0.092 | – | – | 0.031 | –
ACTBL2 (UniProt Q562R1) | 0.113 | -0.124 | 0.579 | -0.067 | 0.398 | -0.051 | – | 0.336 | 0.488 | -0.267 | -0.205 | 0.038 | 1.54 (active) | 0.239 | 0.103 | 0.024 | -0.585 | -0.129 | -0.051 | -0.1
AMD1 (UniProt P17707) | 0.091 | -0.141 | -0.089 | 0.001 | – | -0.037 | – | -0.071 | -0.022 | 0.056 | 0.043 | -0.091 | -0.074 | -0.149 | -0.038 | -0.093 | 0.007 | 0.004 | -0.007 | -0.08
ACP1 (UniProt P24666) | 0.041 | 0.013 | 0.078 | -0.071 | -0.129 | -0.01 | 0.037 | – | 0.037 | 0.035 | -0.079 | -0.24 | -0.002 | -0.199 | 0.093 | 0.01 | 0.012 | 0.088 | -0.074 | -0.014
ADD2 (UniProt P35612) | 0.012 | 0.011 | 0.022 | -0.026 | -0.033 | -0.048 | 0.029 | 0.001 | 0.035 | 0.011 | 0.048 | 0.039 | 0.036 | 0.024 | -0.038 | 0.023 | 0.024 | -0.054 | -0.092 | 0.013
ANK2 (UniProt Q01484) | -0.281 | -0.034 | -0.265 | 0.041 | -0.277 | -0.042 | 0.012 | 0.01 | 0.034 | -0.141 | -0.146 | -0.196 | -0.183 | -0.16 | 0.001 | 0.134 | -0.104 | -0.004 | – | -0.019
BTAF1 (UniProt O14981) | -0.158 | 0.025 | -0.004 | -0.059 | -0.131 | 0.035 | 0.04 | -0.003 | -0.034 | -0.022 | -0.024 | -0.012 | -0.152 | -0.104 | 0.012 | 0.037 | 0.038 | 0.036 | -0.062 | 0.079
